Data reported in PubChem BioAssay (NCATS).
Records with an inconclusive call do not appear. The source made the active and inactive calls. Unless noted, calls follow the shape of the full dose curve. Bridge positions count the residues as written; N and C are the ends. Square brackets hold non-standard residues; d marks the D form. Peptide text beside a SMILES is read from it. hArg = N=C(N)NCCCC[C@H](N)C(=O)O; Mpa = O=C(O)CCS

Key:
[1] = Primary qHTS for inhibitors of SARS-S pseudo-typed particle cell entry (AID 1479145); conditions: SARS-S pseudotyped particle cell entry, luciferase reporter; series mostly up to 57.1 µM; also: nearly all actives have a fitted effect of over 45% in size
[2] = Primary qHTS for Huh7 cytotoxicity: counterscreen for inhibitors of MERS-S pseudotyped particle cell entry (AID 1479147); conditions: cell viability read-out; series mostly up to 57.1 µM; as to activity change, negative = cytotoxicity: % is scaled to controls: 0 for no effect and ±100 for the full control effect
[3] = Primary qHTS for inhibitors of MERS-S pseudo-typed particle cell entry (AID 1479149); conditions: MERS-S pseudotyped particle entry, luciferase; series mostly up to 57.1 µM; also: nearly all actives have a fitted effect of over 60% in size; as to activity change, negative = inhibition: % is scaled to controls: 0 for no effect and ±100 for the full control effect
[4] = Primary qHTS for Vero E6 cytotoxicity: counterscreen for inhibitors of SARS-S pseudo-typed particle cell entry (AID 1479150); conditions: cell viability; series mostly up to 57.1 µM; as to activity change, negative = cytotoxicity: % is scaled to controls: 0 for no effect and ±100 for the full control effect
[5] = target: Protein phosphatase 1D (Homo sapiens) (UniProt O15297); experiment: RapidFire Mass Spectrometry qHTS Assay for Modulators of WT P53-Induced Phosphatase 1 (WIP1) (AID 1347424; active = well fitted curve in the direction sought with a large enough effect; an effect the other way counts as inactive or inconclusive;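 also: amount of dephosphorylated VEPPL-S-QETFS peptide product formed by WIP1; plate controls were DMSO wells for no effect and GSK830371 inhibitor control at 10 µM for full effect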); conditions: WIP1 dephosphorylation of phosphopeptide, RapidFire MS; series mostly up to 63 µM
Protein phosphatase 1D (Homo sapiens), sequence (O15297 whole entry, looked up): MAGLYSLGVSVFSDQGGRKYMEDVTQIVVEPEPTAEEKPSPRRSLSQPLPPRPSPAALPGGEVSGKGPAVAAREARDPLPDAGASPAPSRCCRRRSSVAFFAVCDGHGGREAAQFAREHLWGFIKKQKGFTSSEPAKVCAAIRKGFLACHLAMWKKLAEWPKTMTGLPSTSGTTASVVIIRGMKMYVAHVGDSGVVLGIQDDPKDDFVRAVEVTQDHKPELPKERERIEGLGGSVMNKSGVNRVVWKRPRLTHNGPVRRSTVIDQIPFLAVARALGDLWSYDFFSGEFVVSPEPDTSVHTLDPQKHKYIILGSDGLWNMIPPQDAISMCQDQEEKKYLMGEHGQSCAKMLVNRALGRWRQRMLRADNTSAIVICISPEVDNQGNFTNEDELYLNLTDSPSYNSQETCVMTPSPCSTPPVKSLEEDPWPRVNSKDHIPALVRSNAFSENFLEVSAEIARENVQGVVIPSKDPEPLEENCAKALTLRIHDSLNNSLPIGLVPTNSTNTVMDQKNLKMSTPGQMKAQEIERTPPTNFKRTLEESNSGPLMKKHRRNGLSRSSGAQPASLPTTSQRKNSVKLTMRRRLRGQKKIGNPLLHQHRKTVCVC
In short: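 10 nM WIP1 preincubated with compounds 1 hr at room temperature in pH 7.5 Tris buffer with 30 mM MgCl2, 1 mM TCEP; 2 uM VEPPL-pS-QETFS phosphopeptide for 5 min, formic acid quench; dephosphorylated product quantified by RapidFire MS against labelled standard.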

[6] = target: Protein phosphatase 1D (Homo sapiens) (UniProt O15297); experiment: Rhodamine-PBP qHTS Assay for Modulators of WT P53-Induced Phosphatase 1 (WIP1) (AID 1347425; active = well fitted curve in the direction sought with a large enough effect; an effect the other way counts as inactive or inconclusive; also: % of control where 0% means no effect); conditions: recombinant WIP1, Rhodamine-PBP phosphate fluorescence, real-time; series mostly up to 57.5 µM
In short: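 5 nM WIP1 + 10 uM Rh-PBP, 50 mM Tris pH 7.5, 30 mM MgCl2, 1 mM TCEP, 0.1 mM EGTA, BSA; cpds pinned, 1 hr RT; + 10 uM phosphopeptide; fluorescence 1-min reads x 11 min; delta = f1 - f0.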

[7] = Primary qHTS for inhibitors of La Crosse Virus (LACV) - induced cell death in SH-SY5Y cells (AID 1508616; active = well fitted curve in the direction sought with a large enough effect; an effect the other way counts as inactive or inconclusive;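 also: top concentration of the series differs between compounds; 0% = infected DMSO wells and 100% = uninfected DMSO wells; higher means more rescue of cells from virus-induced death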); conditions: SH-SY5Y LACV cytopathicity rescue, ATP luminescence, 6 d; series mostly up to 4.29 µM
In short: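 SH-SY5Y cells (6000/well) plated 24 h, then given compounds by pin transfer and LACV at 0.01 MOI for 6 days at 37C. Viability measured by ATPLite luminescence, normalized to infected DMSO and uninfected DMSO.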

[8] = target: Calcium and integrin-binding protein 1 (Homo sapiens) (UniProt Q99828); experiment: Primary qHTS for Identification of Calcium Integrin Binding Protein 1 (CIB1) Competitor (AID 1508620; active = well fitted curve in the direction sought with a large enough effect; an effect the other way counts as inactive or inconclusive;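 also: GST tagged CIB1 binding a fluorescein labelled alphaIIb integrin peptide tracer; top concentration of the series differs between compounds; % is scaled to controls: 0 for no effect and ±100 for the full control effect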); conditions: CIB1-GST / FITC-alphaIIb peptide fluorescence polarization; series mostly up to 114 µM
Calcium and integrin-binding protein 1 (Homo sapiens), sequence (Q99828 whole entry, looked up): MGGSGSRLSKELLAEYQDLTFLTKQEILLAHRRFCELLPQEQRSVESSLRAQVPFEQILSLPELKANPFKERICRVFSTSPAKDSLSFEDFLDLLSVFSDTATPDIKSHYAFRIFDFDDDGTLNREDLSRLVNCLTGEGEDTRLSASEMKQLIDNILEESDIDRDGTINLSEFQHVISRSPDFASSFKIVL
In short: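 Fluorescence polarization competition: GST-tagged CIB1 (1 uM final) preincubated with compound 15 min at room temperature, then FITC-labelled alphaIIb peptide (100 nM final) added. After 15 min at room temperature, polarization read at Ex 480/Em 540.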

CC(C)(C)CC(=O)OCC(=O)[C@@]1(O)CC[C@H]2[C@@H]3CCC4=CC(=O)C=C[C@]4(C)[C@H]3[C@@H](O)C[C@@]21C
inactive: Potency [1] | Potency [2] | Potency [3] | Potency [4]

Cc1ccc(=O)n(-c2ccccc2)c1
inactive: Potency [1] | Potency [2] | Potency [3] | Potency [4]

CC1N=C(N)OC1c1ccccc1 (stereo unspecified)
inactive: Potency [5] | outcome [6] | outcome [7] | Potency [8]

O=C1C(c2[nH]c3ccccc3c2O)=Nc2ccccc21
inactive: Potency [1] | Potency [2] | Potency [3] | Potency [4]

C[C@H](N)[C@H](O)c1cccc(O)c1
inactive: Potency [1] | Potency [2] | Potency [3] | Potency [4]

O=C1c2ccccc2C(=O)C1c1ccccc1
inactive: Potency [1] | Potency [2] | Potency [3] | Potency [4]

C[C@]1(Cn2ccnn2)[C@H](C(=O)O)N2C(=O)C[C@H]2S1(=O)=O
inactive: Potency [1] | Potency [2] | Potency [3] | Potency [4]

CC(=O)OCC(=O)[C@@]1(O)CC[C@H]2[C@@H]3CCC4=CC(=O)C=C[C@]4(C)[C@H]3[C@@H](O)C[C@@]21C
inactive: Potency [1] | Potency [2] | Potency [3] | Potency [4]

O=C(O)CCC(=O)OC[C@@H](NC(=O)C(Cl)Cl)[C@H](O)c1ccc([N+](=O)[O-])cc1
inactive: Potency [1] | Potency [2] | Potency [3] | Potency [4]

C=Cc1c(C)c2cc3[nH]c(cc4nc(cc5nc(cc1[nH]2)C(C)=C5CCC(=O)O)C(CCC(=O)O)=C4C)c(C)c3C=C
inactive: Potency [1] | Potency [2] | Potency [3] | Potency [4]

CC(C)NCC(O)COc1ccc(COCCOC(C)C)cc1 (stereo unspecified)
inactive: Potency [1] | Potency [2] | Potency [3] | Potency [4]

N[C@H](C(=O)O)[C@@H](O)c1ccc(O)c(O)c1
inactive: Potency [1] | Potency [2] | Potency [3] | Potency [4]

O=S1(=O)OC(c2ccc(O)cc2)(c2ccc(O)cc2)c2ccccc21
inactive: Potency [1] | Potency [2] | Potency [3] | Potency [4]

CC(C)(C)NCC(O)COc1cccc2c1CCC(=O)N2 (stereo unspecified)
inactive: Potency [1] | Potency [2] | Potency [3] | Potency [4]

C/C(=N/NC(=O)c1ccncc1)C(=O)O
inactive: Potency [1] | Potency [2] | Potency [3] | Potency [4]

CCCCCOc1ccc(C2SC(=O)NC2=O)cc1OCC (stereo unspecified)
inactive: Potency [1] | Potency [2] | Potency [3] | Potency [4]

Cn1cnc2c1c(=O)[nH]c(=O)n2C
inactive: Potency [1] | Potency [2] | Potency [3] | Potency [4]

C[C@]12CCC(=O)C=C1CC[C@@H]1[C@@H]2[C@@H](O)C[C@@]2(C)[C@H]1CC[C@]2(O)C(=O)CO
inactive: Potency [1] | Potency [2] | Potency [3] | Potency [4]

C[C@@H]1CCN(C(=O)[C@H](CCCN=C(N)N)NS(=O)(=O)c2cccc3c2NC[C@H](C)C3)[C@@H](C(=O)O)C1
inactive: Potency [1] | Potency [2] | Potency [3] | Potency [4]

Cc1c(C(=O)NN2CCCCC2)nn(-c2ccc(Cl)cc2Cl)c1-c1ccc(Cl)cc1
inactive: Potency [1] | Potency [2] | Potency [3] | Potency [4]

COc1ccc2c(c1)c(CC(=O)OCC(=O)O)c(C)n2C(=O)c1ccc(Cl)cc1
inactive: Potency [1] | Potency [2] | Potency [3] | Potency [4]

Nc1nc2ncc(CNc3ccc(C(=O)N[C@@H](CCC(=O)O)C(=O)O)cc3)nc2c(=O)[nH]1
inactive: Potency [1] | Potency [2] | Potency [3] | Potency [4]

CNC(=O)Oc1ccc2c(c1)[C@]1(C)CCN(C)[C@@H]1N2C
inactive: Potency [1] | Potency [2] | Potency [3] | Potency [4]

CCO[C@@H]1O[C@H](C(COCc2ccccc2)OCc2ccccc2)[C@H](OCc2ccccc2)[C@H]1O (stereo partly specified)
inactive: Potency [1] | Potency [2] | Potency [3] | Potency [4]

COc1nc(C)nc(Cl)c1NC1=NCCN1
inactive: Potency [1] | Potency [2] | Potency [3] | Potency [4]

CC(=O)CCC(=O)O
inactive: Potency [1] | Potency [2] | Potency [3] | Potency [4]

CCN1CCN(c2cc(-c3ccc(F)cc3)c3c(n2)CCCCCC3)CC1
inactive: Potency [1] | Potency [2] | Potency [3] | Potency [4]

CCOCC(O)COc1ccc(NC(=O)CC[S+](C)C)cc1 (stereo unspecified)
inactive: Potency [1] | Potency [2] | Potency [3] | Potency [4]

CN(C)CCN(Cc1cccs1)c1ccccn1
inactive: Potency [1] | Potency [2] | Potency [3] | Potency [4]

c1ccc([C@H]2CN3CCSC3=N2)cc1
inactive: Potency [1] | Potency [2] | Potency [3] | Potency [4]

COc1ccc(CN(CCN(C)C)c2ncccn2)cc1
inactive: Potency [1] | Potency [2] | Potency [3] | Potency [4]

Cc1c(N(C)C)c(=O)n(-c2ccccc2)n1C
inactive: Potency [1] | Potency [2] | Potency [3] | Potency [4]

Cc1ccc(Nc2c(F)cccc2Cl)c(CC(=O)O)c1
inactive: Potency [1] | Potency [2] | Potency [3] | Potency [4]

CCCNC(C)(C)COC(=O)c1ccccc1
inactive: Potency [1] | Potency [2] | Potency [3] | Potency [4]

Cc1cccc(N(C)C(=S)Oc2ccc3c(c2)C2CCC3C2)c1 (stereo unspecified)
inactive: Potency [1] | Potency [2] | Potency [3] | Potency [4]

C[N+]12CCC(CC1)C(OC(=O)C(O)(c1ccccc1)c1ccccc1)C2 (stereo unspecified)
inactive: Potency [1] | Potency [2] | Potency [3] | Potency [4]

O=C(CCCCC(=O)Nc1c(I)cc(I)c(C(=O)O)c1I)Nc1c(I)cc(I)c(C(=O)O)c1I
inactive: Potency [1] | Potency [2] | Potency [3] | Potency [4]

Cc1c(C)c2c(c(C)c1OC(=O)CCC(=O)OCCO)CC[C@@](C)(CCC[C@H](C)CCC[C@H](C)CCCC(C)C)O2
inactive: Potency [1] | Potency [2] | Potency [3] | Potency [4]

CC[N+](CC)(CC)CCOC(=O)C(C1CCCC1)C1CCCC1
inactive: Potency [1] | Potency [2] | Potency [3] | Potency [4]

CNC(=O)c1cnn(-c2nc(N)c3ncn([C@@H]4O[C@H](CO)[C@@H](O)[C@H]4O)c3n2)c1
inactive: Potency [1] | Potency [2] | Potency [3] | Potency [4]

CCOC(=O)c1ccc(NC(=O)CN2CCCCC2)cc1
inactive: Potency [1] | Potency [2] | Potency [3] | Potency [4]

NC(N)=NCCC[C@H](N)C(=O)O
inactive: activity change, negative = inhibition [1] -24.6% [at 5.34 µM] | outcome [2] inactive [at 5.34 µM] | outcome [3] inactive [at 5.34 µM] | activity change, negative = cytotoxicity [4] 0.575% [at 5.34 µM]

CCCCN(CCN(CCCC)C(=O)N1CCOCC1)C(=O)N1CCOCC1
inactive: Potency [1] | Potency [2] | Potency [3] | Potency [4]

NC(=O)[C@@H]1CSSCCC(=O)N[C@@H](CCCCN=C(N)N)C(=O)NCC(=O)N[C@@H](CC(=O)O)C(=O)N[C@@H](Cc2c[nH]c3ccccc23)C(=O)N2CCC[C@H]2C(=O)N1 ([Mpa][hArg]GDWPC-NH2; disulfide 1-7)
inactive: Potency [1] | Potency [2] | Potency [3] | Potency [4]

CCOC(=O)c1c(N)sc2c1CCN(Cc1ccccc1)C2
inactive: Potency [1] | Potency [2] | Potency [3] | Potency [4]

NS(=O)(=O)c1ccc(N2CCCCS2(=O)=O)cc1
inactive: Potency [1] | Potency [2] | Potency [3] | Potency [4]

C/C=C/c1ccc(OC)cc1
inactive: Potency [1] | Potency [2] | Potency [3] | Potency [4]

Brc1c(NC2=NCCN2)ccc2nccnc12
inactive: Potency [1] | Potency [2] | Potency [3] | Potency [4]

CC(C)C[C@@H](N)C(=O)O
inactive: Potency [1] | Potency [2] | Potency [3] | Potency [4]

CN1CCCN=C1/C=C/c1cccs1
inactive: Potency [1] | Potency [2] | Potency [3] | Potency [4]

OC(CCN1CCCCC1)(c1ccccc1)C1CC2C=CC1C2 (stereo unspecified)
inactive: Potency [1] | Potency [2] | Potency [3] | Potency [4]

Nc1ccc(N=Nc2ccccc2)c(N)n1
inactive: Potency [1] | Potency [2] | Potency [3] | Potency [4]

CO[C@]1(NC(=O)CSC(F)F)C(=O)N2C(C(=O)O)=C(CSc3nnnn3CCO)CO[C@H]21
inactive: Potency [1] | Potency [2] | Potency [3] | Potency [4]

O=C(O)/C=C/c1ccc(Cn2ccnc2)cc1
inactive: Potency [1] | Potency [2] | Potency [3] | Potency [4]
